Data: PubChem BioAssay (NCI)
The panel holds about 79,000 compounds, 15% with a hit somewhere; the sample as a whole holds those more often. Cut-off read from the data, not from the text of the source: active = growth inhibition above about 70%; inactive = the rest.

Assays:
[1] = NCI Yeast Anticancer Drug Screen. Data for the rad50 strain (AID 155);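 note: 0% = growth of vehicle-only cultures of the same strain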; conditions: S. cerevisiae rad50 strain growth inhibition; at 50.0 µM; stronger effect = higher value
Procedure, shortened: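 Readout: growth inhibition relative to vehicle-treated cultures. Compound exposure was carried out in a genetically defined yeast strain deficient in DNA damage repair.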

[2] = NCI Yeast Anticancer Drug Screen. Data for the mec2-1 strain (AID 157); conditions: S. cerevisiae mec2-1 strain, at 50.0 µM, stronger effect = higher value
Procedure, shortened: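 Test agents were screened against the mec2-1 yeast strain, with defined DNA repair or cell cycle alteration. Growth was scored as inhibition against vehicle-only controls.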

[3] = NCI Yeast Anticancer Drug Screen. Data for the sgs1 mgt1 strain (AID 161);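 note: 0% = growth of cultures given vehicle only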; conditions: S. cerevisiae sgs1 mgt1 strain, at 50.0 µM, stronger effect = higher value
Procedure, shortened: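 Test agents were incubated with a DNA-repair-mutant yeast strain. Growth was then read and compared against vehicle-treated controls.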

[4] = NCI Yeast Anticancer Drug Screen. Data for the cln2 rad14 strain (AID 165);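 note: 0% = growth equal to vehicle treated cultures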; conditions: S. cerevisiae cln2 rad14 strain, at 50.0 µM, stronger effect = higher value
Procedure, shortened: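 Growth of compound-exposed yeast (cln2 rad14 genotype) measured and expressed as inhibition relative to vehicle.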

[5] = NCI Yeast Anticancer Drug Screen. Data for the bub3 strain (AID 167); conditions: S. cerevisiae bub3 mutant strain, at 50.0 µM, stronger effect = higher value
Procedure, shortened: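 Readout: yeast growth inhibition, expressed relative to vehicle-only wells. The test organism is a mutant strain from a panel with lesions in DNA repair or checkpoint genes.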

[6] = NCI Yeast Anticancer Drug Screen. Data for the mlh1 rad18 strain (AID 175); conditions: S. cerevisiae mlh1 rad18 strain growth inhibition; at 50.0 µM; stronger effect = higher value
Procedure, shortened: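 In this whole-cell yeast screen, a strain with altered DNA damage repair is challenged with compound, and its growth is measured against matched vehicle-treated controls.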

Measured: growth inhibition

CC(=O)c1ccc2c(ccc3ccccc32)c1O
inactive: [1] -16.5% | [2] -11.6% | [3] -3.65% | [4] -8.8% | [5] -2.45% | [6] 0.7%

CN(C(=O)C(Cl)Cl)c1ccc(-c2csc(Cc3ccccc3)n2)cc1
inactive: [1] 38.7% | [2] 6.3% | [3] 1.05% | [4] 7.05% | [5] 34.8% | [6] 28.2%

CN(C)CCN1C(=O)CC[C@@]2(C)C1=CC[C@@H]1[C@@H]2CC[C@@]2(C)[C@H]1CC[C@]2(C)O
inactive: [1] -21.7% | [2] -12.8% | [3] -18.6% | [4] -11.1% | [5] -0.1% | [6] -9.15%

COC12OCCN(C)C1=CC(=O)C1=NNC(C)C12 (stereo not drawn)
inactive: [1] -37% | [2] -1.6% | [3] -8% | [4] -27% | [5] -11.8% | [6] -36.5%

CCCNC(C#N)c1ccc(C(C#N)NCCC)cc1 (stereo not drawn)
inactive: [1] -4.6% | [2] -10.4% | [3] -12.6% | [4] -5.9% | [5] -23.8% | [6] -7.8%

Nc1cccc2c1C(=O)OC2=O
inactive: [1] -6.6% | [2] -6.2% | [3] -10.2% | [4] -5.7% | [5] -3.45% | [6] 3.85%

Cc1c(C)c(C)c(Br)c(C)c1C
inactive: [1] -6.7% | [2] -5.05% | [3] -14% | [4] -17.6% | [5] 1.15% | [6] 0.65%

Cc1ccc2c(c1)C(C)(C)CCC2
inactive: [1] -2.1% | [2] -18.4% | [3] -18.4% | [4] -59.6% | [5] -9.1% | [6] 4.95%

O=C1NC2(CCN(CCCC3(c4ccc(F)cc4)OCCO3)CC2)Oc2ccccc21
inactive: [1] -11.6% | [2] -35.7% | [3] -1.15% | [4] -11.6% | [5] 5.8% | [6] -55.7%

CC(=O)OC1CCC23COC(CC(C)C2C)C3(Cl)C1 (stereo not drawn)
inactive: [1] -0.7% | [2] -4.65% | [3] -3.25% | [4] -8.1% | [5] -11.2% | [6] 5.05%

CC(C)(C)c1ccn[nH]1.CC(C)(C)c1ccn[nH]1.[Cl-].[Cl-].[O]=[V][O-]
inactive: [1] 0.9% | [2] -12.4% | [3] 9.65% | [4] -29.2% | [5] -21.8% | [6] -12.8%

COc1ccc([N+](=O)[O-])c2c(NCC(O)CO)ccnc12 (stereo not drawn)
inactive: [1] -0.35% | [2] -11% | [3] -9.7% | [4] -8.2% | [5] -25.1% | [6] -47.2%

CCN(CC)c1ccc(/C=C2\CCc3ccc([N+](=O)[O-])cc3C2=O)cc1
inactive: [1] 1.95% | [2] -14.7% | [3] 6.2% | [4] -3.75% | [5] 3.8% | [6] -7.95%

CC1([N+](=O)[O-])C(=O)C2(N3CCCC3)CCCC2C1c1ccccc1 (stereo not drawn)
inactive: [1] 0.5% | [2] 8.4% | [3] -10.9% | [4] -2.25% | [5] 8.3% | [6] -9.35%

COc1cc(C(=O)Oc2c(C#N)sc3c2c(=O)n(-c2ccccc2)c(=S)n3-c2ccccc2)cc(OC)c1OC
inactive: [1] 22.8% | [2] 3.2% | [3] 12.1% | [4] 10.2% | [5] 21.9% | [6] 20.5%

CC(=O)Nc1ccc(SC#N)c2c(NC(C)=O)cccc12
inactive: [1] 44.6% | [2] 27.5% | [3] 56.5% | [4] 27.6% | [5] 30.4% | [6] 47.7%

CSc1nc(NC2OC(COC(C)=O)C(OC(C)=O)C(OC(C)=O)C2OC(C)=O)c(C(=O)CCl)c(=O)n1C (stereo not drawn)
inactive: [1] 6.8% | [2] 15.9% | [3] 3.15% | [4] 5.8% | [5] 5.1% | [6] 24.5%

CCC(=O)OC1C(OC2C(C)C(OC3CC(C)(OC)C(O)C(C)O3)C(C)C(=O)OC(CC)C(C)(O)C(O)C(C)C(=O)C(C)CC2(C)O)OC(C)CC1N(C)C (stereo not drawn)
inactive: [1] -18.1% | [2] -28.1% | [3] -31.2% | [4] 5.7% | [5] -3% | [6] -76.8%

CC1=Nc2ccccc2N2C1=CC1=C(C(=O)c3cc4ccccc4cc3C1=O)C2C (stereo not drawn)
inactive: [1] 16.4% | [2] 6.65% | [3] 5.75% | [4] 24.2% | [5] -5.2% | [6] 24.4%

CC(=O)n1c2ccccc2c2nc3ccccc3nc21
inactive: [1] 0.3% | [2] 10.4% | [3] 11.9% | [4] -30.9% | [5] -19.6% | [6] -14.1%

Cc1nc2ccc(S(=O)(=O)Nc3ccccn3)cc2c(=O)n1NS(=O)(=O)c1ccccn1
inactive: [1] 42.6% | [2] 12.1% | [3] 12% | [4] 22.8% | [5] -14.2% | [6] 26.4%

COc1ccc(N=C2S/C(=N\C(=Nc3ccccc3)SCc3ccccc3)N(c3ccccc3)C2=Nc2ccc(OC)cc2)cc1
inactive: [1] -4.55% | [2] -5.85% | [3] -8.25% | [4] 4.05% | [5] -6.8% | [6] 5.25%

CCCOC1CC(C)C(O)C(C)C1 (stereo not drawn)
inactive: [1] 24.6% | [2] -4.15% | [3] 3.35% | [4] -10.8% | [5] -1.35% | [6] 15.5%

Nc1ncc([N+](=O)[O-])c(=O)[nH]1
inactive: [1] -29.9% | [2] -14.2% | [3] -1.35% | [4] -4.25% | [5] 0.55% | [6] 26.9%

O=c1[nH]c(=O)n(C2OC(CO)C(O)C2O)cc1NN=NCc1ccccc1 (stereo not drawn)
inactive: [1] -10.1% | [2] -13.7% | [3] -11.2% | [4] 4.9% | [5] -4.5% | [6] -10.9%

CC(=O)OCOC(=O)CN(CC(=O)OCOC(C)=O)Cc1cc2c(cc1OC(C)=O)Oc1cc(OC(C)=O)c(CN(CC(=O)OCOC(C)=O)CC(=O)OCOC(C)=O)cc1C21OC(=O)c2ccccc21
inactive: [1] 14.1% | [2] 9.1% | [3] 15.2% | [4] 14.8% | [5] -5% | [6] 35.1%

S=C([S-])[P+](C1CCCCC1)(C1CCCCC1)C1CCCCC1
inactive: [1] -30.9% | [2] -39.1% | [3] -28.2% | [4] -29.2% | [5] -39.1% | [6] -39.2%

Cc1cc[n+](CC(=O)CC(O)(C(F)(F)F)C(F)(F)F)cc1
inactive: [1] -9% | [2] 5.7% | [3] 15.2% | [4] -4.1% | [5] -6.95% | [6] -1.6%

CC(Sc1ccccc1)C(CO)(CO)[N+](=O)[O-] (stereo not drawn)
inactive: [1] -15.1% | [2] 1.8% | [3] 28.4% | [4] 9.4% | [5] -14.6% | [6] 28.4%

Cc1cc(S(=O)(=O)Nc2n[nH]c(Nc3ccccc3)n2)c(SSc2cc(Cl)c(C)cc2S(=O)(=O)Nc2n[nH]c(Nc3ccccc3)n2)cc1Cl
inactive: [1] 12.2% | [2] 37.8% | [3] 4.95% | [4] 11.9% | [5] 12% | [6] 18.2%

C=C(C)Cc1cc(C(CC)C(CC)c2ccc(O)c(CC(=C)C)c2)ccc1O (stereo not drawn)
inactive: [1] 18.6% | [2] 20.4% | [3] 47.2% | [4] 34.3% | [5] 6.25% | [6] 46%

O=C(c1nc2cc([N+](=O)[O-])ccc2[nH]c1=O)C(O)c1ccco1 (stereo not drawn)
inactive: [1] -8.65% | [2] -25.4% | [3] -25.2% | [4] 13.9% | [5] -35% | [6] -6.35%

CC(=O)Nc1ccc(/C=c2\sc3nnc(CCC(=O)Nc4ccccc4Cl)n3c2=O)cc1
inactive: [1] -16.4% | [2] -17.7% | [3] -20.1% | [4] 7.6% | [5] 7.1% | [6] -9.55%

Cc1cc(=O)[nH]c2c(C)cc(Cl)cc12
inactive: [1] 9.95% | [2] -5.25% | [3] 14.9% | [4] 17.1% | [5] -18.4% | [6] 1.65%

CSC(=S)n1nc(-c2cccs2)c(N=Nc2ccc([N+](=O)[O-])cc2)c1C(F)(F)F
inactive: [1] 19.1% | [2] -3.75% | [3] 19.9% | [4] 12.2% | [5] 3.8% | [6] 0.85%

CCCCSCC(NC(=O)/C=C/c1c(C)[nH]c(=O)[nH]c1=O)C(=O)OC (stereo not drawn)
inactive: [1] 16.1% | [2] 20.2% | [3] 31.2% | [4] 22.4% | [5] 7.7% | [6] 28.6%

N#CC1OC1c1ccccn1 (stereo not drawn)
inactive: [1] -6.25% | [2] 7.05% | [3] -12.3% | [4] 9.05% | [5] 5.35% | [6] -21.6%

Nc1cccc(-c2nc3ncnc(N)c3[nH]2)c1
inactive: [1] 8.6% | [2] -2.15% | [3] -5.5% | [4] -46.9% | [5] -18.5% | [6] -11.2%
